# Peg3 promoter: inhibitors of Peg3 promoter | HeLa PEG-Prom luciferase reporter, luminescence, overnight | inhibition, % at 20 µM | actives 1.7% (n = 360,000);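 active = inhibition of at least 50% at 20 µM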
# TRPM1 prom inh: inhibitors of MITF-driven TRPM1 promoter in melanoma cells; SK-MEL-5 TRPM1 promoter luciferase, 24 h; inhibition, % at 12.5 µM; actives 0.83% (n = 330,000); AID 488899;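 active = mean inhibition across replicates of 60% or more, whatever share of single replicates reaches that level; inconclusive = some that reach 60%, reason not given; inactive = mean inhibition across replicates below 60%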
# Shn3 inh set2: reduces Shn3 3'UTR luciferase signal in osteoblasts | Clone20 osteoblast Shn3 3'UTR firefly luciferase, 24 h | actives 0.52% (n = 360,000) | inhibition, % at 12.5 µM;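 active = mean inhibition of at least 75% with every replicate also reaching 75%; inconclusive = mean inhibition at least 75% but some replicate below; inactive = mean inhibition below 75%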;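 also: 0% = median of neutral control wells and 100% = pilot-screen positive control compound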
# TROY NFkB inh: inhibitors of TROY-dependent NF-kB signaling; Q293 LMP1-TROYcd NF-kB luciferase reporter, 4 h; inhibition, % at 10 µM; actives 0.98% (n = 360,000); AID 1347056;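 active = compounds whose plate-normalised and pattern-corrected inhibition of the luciferase reporter signal at the single screening dose is 50% or more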
# LMP1 NFkB inh: Epstein-Barr LMP1 NF-kappaB reporter inhibition; LMP1-induced NF-kappaB luciferase reporter cells, luminescence; inhibition, % at 12.5 µM; actives 0.69% (n = 350,000); in the data active = inhibition above about 41%; inconclusive = no clear call, values can overlap the other calls;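 also: 0% = neutral control wells and 100% = reference inhibitor control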
# TWEAK Fn14 block: inhibitors of TWEAK-Fn14 interaction signaling; inhibition, % at 10 µM; actives 2% (n = 360,000); TWEAK-stimulated Fn14 reporter cells, luciferase luminescence, 8 h; in the data active = inhibition above about 50%
# * hit, by the source's call; ? = inconclusive; / = not tested or not shown. The list is not random: actives were taken first. Their share in the collection is about 4.1%.
SMILES,Peg3 promoter,TRPM1 prom inh,Shn3 inh set2,TROY NFkB inh,LMP1 NFkB inh,TWEAK Fn14 block
c1ccc(Nc2ccccc2)cc1,2,4,-4,4,-1,3
COc1ccc(C(=O)/C=C/c2ccc(OC(=O)c3cc(OC)c(OC)c(OC)c3)cc2)cc1,-38,21,14,16,-1,50
CCOC(=O)C(CC)(CC)C(=O)/C=C/c1cccc(Br)c1,109*,30,73,2,-27,59*
O=[N+]([O-])c1ccccc1NC(=S)N/N=C/c1ccc(O)c(O)c1,-137,-37,-10,66*,-33,66*
Cc1ccc(Cl)c(OCC(=O)Nc2ccc3c(c2)OCCO3)c1,-244,-128,-78,-27,-10,-3
O=C(CN1C(=O)c2ccccc2S1(=O)=O)NCc1ccccc1Cl,-3,-1,4,-5,0,-9
CN(C)CCCN(C(=O)c1cc(-c2cccs2)nc2ccccc12)c1nc2c(F)cccc2s1,71*,53,4,-33,-1,-9
O=C(CC1C(=O)NCCN1CC1CCCCC1)NC1(c2ccccc2)CC1 (centres undefined),7,16,-3,10,-2,3
Cc1ccc(CNc2nc3ccccc3s2)s1,-25,5,18,41,25,80*
FC(F)(F)c1ccc(N2CCN(c3ncnc4c3nnn4Cc3ccccc3Cl)CC2)cc1,21,24,72,3,21,25
CCN(CC)c1ccc(/C=N/NC(=O)c2nnn(-c3nonc3N)c2C(C)C)c(O)c1,53*,68*,92*,11,64*,-10
CC(=O)NC(CC(=O)OCC(=O)N1CCN(S(=O)(=O)c2ccc(C)cc2C)CC1)c1ccccc1 (centres undefined),17,-8,4,4,3,13
CN(C)S(=O)(=O)c1ccc(NC(=O)COC(=O)CC2CC3CCC2C3)cc1 (centres undefined),1,0,4,-6,4,-7
N#Cc1ccc(-c2nc3ccc(Cl)cn3c2Cc2ccccc2C(F)(F)F)cc1,-35,/,1,-6,/,-3
COC(=O)COc1ccc(-c2nccc(-c3ccc(Br)cc3)n2)cc1,2,9,-4,-1,-8,7
CC(C)(C)c1nc2c(s1)CCc1onc(-c3ccc(Br)cc3)c1-2,-2,3,5,-13,43*,12
COc1ccc(O)c(/C=N/c2nc3ccccc3n2C)c1,43,-16,9,11,90*,8
CCN(CC)c1ccc(C2NC(=O)c3ccccc3N2)cc1 (centres undefined),36,58,22,77*,43*,95*
COc1ccc(C)cc1Nc1n[n+](-c2ccccc2)c(-c2c(OC)ccc3ccccc23)s1,56*,66*,74,47,44*,58*
C[C@@H]1COC(=O)[C@H](NC(=O)OCC2c3ccccc3-c3ccccc32)C/C=C\C[C@@H](CC(=O)N[C@@H](CO)Cc2ccccc2)C(=O)N1,-10,6,72,2,4,2
CCn1c(C)cc(C(=O)CN2C(=O)c3ccccc3S2(=O)=O)c1C,80*,68*,67,83*,73*,93*
COc1ccc(C2(O)CCN(CC(=O)Nc3nc(-c4ccccc4)cs3)CC2)cc1,43,-2,6,46,4,83*
Cc1ccc(/C=C/C(=O)c2c(C)nc3ccccn23)cc1,-235,-10,9,-35,-17,52*
Cc1cccc(C(=O)N[C@H](C(=O)Nc2ccc(C)c(S(=O)(=O)N3CCOCC3)c2)C(C)C)c1,20,10,54,0,4,29
COc1ccc(S(=O)(=O)N(CC(=O)NCc2ccncc2)c2cc(C)cc(C)c2)cc1OC,4,13,-1,-11,1,6
SMILES,Peg3 promoter,TRPM1 prom inh,Shn3 inh set2,TROY NFkB inh,LMP1 NFkB inh,TWEAK Fn14 block
O=C(Nc1cccc2ccccc12)ON=C1CCCCC1,-61,/,-10,76*,/,81*
CSc1cc(-c2ccc(Cl)cc2)n(Cc2ccccc2)c(=O)c1C#N,54*,10,40,-2,-13,10
O=C(NNc1ccccc1[N+](=O)[O-])Nc1ccc(Cl)c(Cl)c1,-9,-2,5,55*,32,39
CCOC(=O)C(=Cc1cc(=O)c(OC)co1)C(=O)OCC,106*,98*,20,42,23,98*
CCOC(=O)Cc1csc(NC(=O)CCN2C(=O)c3ccccc3C2=O)n1,0,-1,19,3,3,14
CC(=O)CSc1nc2cc3c(cc2cc1C#N)OCCO3,-92,24,39,40,-11,84*
COc1c2c(cc3oc(=O)c4c5ccc(O)cc5oc4c13)OC(C)(C)CC2,-263,-55,-35,77*,-111,77*
Cc1nc2cc(NC(=O)c3ccc(Cl)cc3)ccc2n1C,-163,-11,-61,-2,18,50*
C#CC[N+](C)(C)CCCCCCCCCCCC,87*,72*,77,29,18,19
O=C(Nc1ccc2c(c1)OCO2)c1ccc(Br)c(S(=O)(=O)N2CCCC2)c1,-55,9,35,9,10,38
COc1cccc(C(=O)/C=C/c2ccc(N3CCCCC3)c([N+](=O)[O-])c2)c1,66*,11,2,-29,1,27
CC1(Cc2cccc(F)c2)C(=O)Nc2ccc(S(=O)(=O)NC3CCCCC3)cc21 (centres undefined),33,/,-3,5,/,15
CCOc1ccc(NC(=O)CSc2ncc(-c3ccc(F)cc3)n2Cc2ccco2)cc1,11,8,19,15,0,-19
CCCCNC(=S)N/N=C/c1cccc(OCC)c1O,-46,-32,-8,-38,-11,-29
CC1Cc2ccccc2N1c1ncnc2nc[nH]c12 (centres undefined),-53,-10,-7,30,1,60*
COc1ccccc1OCCn1cc(C(=O)O)c2ccccc21,14,1,-4,-25,-9,63*
COc1ccc(CCNC(=O)Nc2ccc(F)cc2F)cc1OC,-6,-4,13,-1,1,3
COCCNC(=O)c1cccc(Nc2nc(-c3ccccc3)c3cc(Cl)ccc3n2)c1,53*,20,0,32,18,63*
CCCn1c(C)cc(C(=O)COc2ccc(C)nc2[N+](=O)[O-])c1C,12,-2,27,26,12,45
CN(CC(=O)N1CCN(c2ccccn2)CC1)S(=O)(=O)c1ccc(Br)cc1,7,3,15,/,5,92*
O=C(C1CCCN(S(=O)(=O)c2ccc(F)cc2)C1)N1CCCCCC1 (centres undefined),3,1,-2,-2,-10,-5
O=S(=O)(c1ccc(Cl)cc1)N1CCC(O)(c2cccnc2)CC1,22,-9,14,9,-20,-15

# From PubChem
